Six1-Eya2 blk = inhibitors of human Six1/Eya2 interaction | AlphaScreen GST-Six1/His-Eya2 binding, biochemical; stronger effect = lower value | activity change, % (no concentration beside the values) | hit rate 0.56% among 360,000 | AID 651725; in the data active = activity change below about -65%; inconclusive = mostly about -30% to -63%
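Six1/Eya2 binding was read as AlphaScreen signal after compounds were pinned into GST-Six1 plus His-tagged Eya2 (5X stock 250/500 nM) in pH 8.0 Tris/NaCl/TCEP buffer, beads added, then incubated 1 h, 37 C, dark.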
CtBP-E1A blk = inhibitors of CtBP/E1A interaction. activity change, % (concentration not given with the values). hit rate 0.49% among 340,000. AID 651724. AlphaScreen GST-E1A/His-CtBP binding, 1536-well; stronger effect = lower value; in the data active = activity change below about -65%; inconclusive = mostly about -30% to -63%
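AlphaScreen with 125 nM GST-E1A and 125 nM His-CtBP (5X stocks) in Tris pH 8.0, 300 mM NaCl, BSA, Tween 20, TCEP. Compounds preincubated 2 h at 37 deg C, then glutathione donor/nickel acceptor beads added for 1 h at 37 deg C in dark.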
DT40 TDP1 no CPT = qHTS for Inhibitors of human tyrosyl-DNA phosphodiesterase 1 (TDP1): qHTS in cells in absence of CPT; DT40 Tdp1-/- hTDP1 cells, no CPT, ATP luminescence, 48 h; Potency, µM (top dose mostly 46.2 µM), for the others: at the highest dose activity change, negative = growth inhibition, usual class: inhibitors; hit rate 15% among 420,000; AID 686978, 2013; note: potency is the fitted concentration of half-maximal effect; nearly all actives have a fitted effect of over 55% in size
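Growth kinetics read by CellTiter-Glo luminescence after ≥48 hr at 37 °C. Cells: DT40 Tdp1-/- stably carrying human TDP1, 400 per well, compound exposure in the absence of CPT (DMSO vehicle).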
TDP1 cell CPT = growth inhibition of DT40 Tdp1-/-;hTDP1 cells with camptothecin (screen for TDP1 inhibitors) | chicken DT40 Tdp1-/-;hTDP1 cells + 20 nM CPT, ATP luminescence, 48 h | Potency, µM (doses to about 46.2 µM), for the others: at the highest dose activity change, negative = growth inhibition, usual class: inhibitors | hit rate 12% among 420,000 | AID 686979; note: potency is the fitted concentration of half-maximal effect; nearly all actives have a fitted effect of over 55% in size
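Cell growth measured by CellTiter-Glo luminescence after a minimum 48 h, 37 C compound exposure with 20 nM CPT in Tdp1-knockout DT40 cells stably expressing hTDP1, seeded 400/well; qHTS titration format.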
IL-1B inflam inh = blocks inflammasome-driven IL-1 beta release; THP-1 LPS/ATP IL-1B secretion, AlphaLISA, 16 h; stronger effect = lower value; activity change, % at 57.5 µM; hit rate 4.7% among 360,000; AID 743279; in the data active = activity change below about -50%; inconclusive = mostly about -30% to -49%
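Secreted IL-1B measured by AlphaLISA bead assay after 16 h compound exposure of THP-1 cells; compounds (final up to 57.5 uM) added 1 h before LPS (250 ng/mL) and ATP (1.25 mM) stimulation; lower signal means less secretion.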
TDP1 block = blocks human tyrosyl-DNA phosphodiesterase 1. hit rate 0.28% among 350,000. Potency, µM (highest dose often 130 µM), without a hit: at the top dose activity change, negative = inhibition, usual class: inhibitors. recombinant TDP1, AlphaScreen DNA substrate cleavage. AID 485290. Q9NUW8; note: potency is the fitted concentration of half-maximal effect; nearly all actives have a fitted effect of over 40% in size
Target sequence (Q9NUW8 whole entry, looked up): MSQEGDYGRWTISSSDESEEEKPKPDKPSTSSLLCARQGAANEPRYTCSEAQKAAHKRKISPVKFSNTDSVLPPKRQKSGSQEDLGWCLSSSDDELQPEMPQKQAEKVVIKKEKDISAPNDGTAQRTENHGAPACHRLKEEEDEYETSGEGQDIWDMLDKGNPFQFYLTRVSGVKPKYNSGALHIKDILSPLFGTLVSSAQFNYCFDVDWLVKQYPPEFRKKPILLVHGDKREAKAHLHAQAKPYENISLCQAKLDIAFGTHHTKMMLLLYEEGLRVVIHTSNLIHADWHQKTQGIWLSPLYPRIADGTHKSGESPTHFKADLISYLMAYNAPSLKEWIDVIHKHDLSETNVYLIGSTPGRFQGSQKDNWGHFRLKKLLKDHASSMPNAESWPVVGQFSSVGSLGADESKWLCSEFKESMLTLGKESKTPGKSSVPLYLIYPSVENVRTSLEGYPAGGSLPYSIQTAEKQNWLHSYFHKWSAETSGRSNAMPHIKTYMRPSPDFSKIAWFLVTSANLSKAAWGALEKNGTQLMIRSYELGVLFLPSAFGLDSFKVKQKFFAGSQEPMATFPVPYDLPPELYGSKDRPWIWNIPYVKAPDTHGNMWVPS
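E. coli-derived human Tdp1, 1 nM final. Cpd preinc 15 min RT; substrate 15 nM final, 5 min RT; AS bead mix 10 ug/ml final, 10 min RT. Signal loss = tyrosine-FITC cleavage. No-enzyme wells = max signal.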
* = called active by the depositor; i = inactive; ? = inconclusive; . = no result given; ! = not confirmed by another sample; [ ] = dose if it differs, or a comment. The list is not random: actives were taken first. Their share in the collection is about 18%. Unless noted, calls come from the whole dose curve; as a rule, active = well fitted curve in the direction sought with a large enough effect; inconclusive = small, poorly fitted or top-dose-only effect, or another doubt; inactive = no such curve, though single readings can be large; an effect the other way counts as inactive or inconclusive. % is set by controls: 0 for no effect and ±100 for the full control effect.

SMILES | Six1-Eya2 blk | CtBP-E1A blk | DT40 TDP1 no CPT | TDP1 cell CPT | IL-1B inflam inh | TDP1 block
Cc1nc2ccccc2c(=O)n1/N=C/c1ccc(O)c(O)c1O | -25.5 | . | ? | ? | 8.5 | .
O=C(N/N=C/c1cc(Br)ccc1O)Nc1ccccc1 | 2.1 | -12.9 | ? | ? | -96.9* | 5.1%
CN=c1scc(C)n1/N=C/c1ccc(O)c(O)c1O | ? | ? | 18.4µM* | 16.4µM* | ? | -2.0%
COc1ccc(-c2noc(-c3cc4ccccc4oc3=O)n2)cc1 | . | . | . | . | . | 4.0%
COc1ccc(CNC(=O)c2ccc(N(C)S(=O)(=O)c3ccc(C)cc3)cc2)cc1 | 6.1 | -0.5 | ? | ? | -0.8 | -0.5%
COc1ccc(NC(=O)c2sc3nc(C)c(C(=O)Nc4ccc(C)cc4C)c(-c4sccc4C)c3c2N)cc1 | . | . | -19.7% | 4.7% | . | 5.0%
COc1ccccc1NC(=O)c1ccc(SCC(=O)NCc2ccccc2Cl)c([N+](=O)[O-])c1 | -4.3 | 11.8 | ? | ? | 15.4 | 2.3%
COc1ccc(CCN2C(=O)C=CC2=O)cc1OC | -7.1 | -2.7 | 1.3µM* | 0.82µM* | -115.3* | .
CC(=O)NCCNC(=O)C1Cc2c(-c3ccc4c(c3)OCO4)ccnc2O1 (configuration not stated) | -2.9 | -2.1 | -10.0% | -8.7% | 39.6 | .
Cc1ccc(CNc2ncc(-c3ccc4c(c3)OCO4)n2C)cc1 | -13.4 | -2.1 | 20.6µM* | ? | -9.0 | -1.9%
CCCCN(Cc1nc2ccccc2c(=O)[nH]1)C(=O)COc1ccc(F)cc1Cl | -4.8 | 8.9 | 14.6µM* | 18.4µM* | 17.3 | -10.7%
COc1ccc2c(c1)O[C@@H](c1ccc3c(c1)OCO3)[C@H](OC(=O)Nc1ccc(C)c(Br)c1)C2=O | . | . | . | . | . | 9.3%
CC(C)CC1Nc2ncnc(N3CCOCC3)c2N(Cc2ccc(Br)cc2)C1=O (configuration not stated) | -3.4 | -0.8 | ? | ? | 9.9 | 0.7%
CCCc1nnc(NC(=O)CSc2nnc(-c3ccco3)n2C)s1 | -1.5 | -18.2 | 3.2% | 16.8% | 13.0 | 2.4%
O=C(CCC(=O)Nc1ccc(Br)cc1)N/N=C/c1ccc(O)cc1 | -7.3 | . | ? | -7.7% | 1.4 | .
Cc1ccccc1CNC(=O)C1CCCN(c2cnccn2)C1 (configuration not stated) | 0.5 | . | -18.2% | 4.1% | 5.1 | 3.6%
O=C(NC(=S)Nc1ncc(Br)cc1Br)c1cncc(Br)c1 | -2.6 | 2.5 | -13.6% | -29.6% | 3.3 | 4.1%
CCC(C)(CC(=O)O)CC(=O)Nc1cc(C(F)(F)F)cc(C(F)(F)F)c1 (configuration not stated) | 2.4 | -3.3 | -20.8% | 8.0% | 39.3 | -3.8%
O=C(Oc1ccc(Br)cc1)c1cccc(S(=O)(=O)N2CCOCC2)c1 | ? | -0.2 | -18.9% | 0.3% | -2.4 | 0.9%[0.0935 µM]
Cc1ccc(Cn2cc(CCC(=O)NCc3ccccc3F)c3ccccc32)cc1 | . | . | -23.1% | -12.3% | . | 0.0%
CCNC(=S)NCc1ccc(OC)c(OC)c1 | -15.5 | 18.5 | 6.7% | 16.9% | 11.2 | 0.0%
Cc1cc(C)cc(NC(=O)CSc2oc(-c3ccco3)nc2S(=O)(=O)c2ccc(Cl)cc2)c1 | . | . | ? | 23.1µM* | . | 0.0%
Cc1ccc(NCC(=O)Nc2cccc(S(=O)(=O)N(C)C)c2)cc1S(=O)(=O)N1CCCCCC1 | -11.5 | -4.0 | 7.31µM* | 8.2µM* | ? | 1.8%
CC(C)CC1Nc2ncnc(N3CCN(c4ccccn4)CC3)c2N(Cc2ccccc2)C1=O (configuration not stated) | -8.9 | 19.3 | ? | ? | -56.3*! | 3.7%
CCOC(=O)c1cnc2c(C)cc(C)cc2c1Nc1ccc(OCc2ccccc2)cc1 | . | . | -18.1% | -9.9% | . | 2.2%[12.3 µM]
SMILES | Six1-Eya2 blk | CtBP-E1A blk | DT40 TDP1 no CPT | TDP1 cell CPT | IL-1B inflam inh | TDP1 block
NC(=O)C1(N2CCCCC2)CCN(c2nc(-c3ccccc3)cs2)CC1 | -8.7 | 6.0 | 16.4µM* | 20.6µM* | -7.6 | 6.7%
C/C(=N\NC(=O)c1cccc(O)c1)c1cccc(NC(=O)c2ccc(F)cc2)c1 | -4.0 | -14.4 | ? | 10.3µM* | -28.4 | 6.6%
CC(OC(=O)/C(C#N)=C/c1ccc(N(C)C)cc1)C(=O)N(C)Cc1ccccc1 (configuration not stated) | 4.6 | 0.9 | 11.6µM* | ? | 10.0 | 1.8%
CCC(=Nc1ccccc1O)C1=C(O)CC(c2ccccc2)CC1=O (configuration not stated) | -1.6 | 2.9 | ? | ? | 0.0 | 4.8%
CCn1c2ccccc2c2cc(/C=N/n3cn[nH]c3=S)ccc21 | -7.1 | -10.1 | ? | ? | -11.9 | 7.7%
Cc1ccoc1C(=O)Nc1cccc2ccccc12 | 13.3 | . | 20.6µM* | 9.2µM* | -9.6 | .
CC(=O)c1ccc(NC(=O)C2Cc3ccccc3N2C(=O)c2ccccc2)cc1 (configuration not stated) | . | . | -7.1% | -25.2% | . | 3.8%
COC(=O)/C=C1/N/C(=N\c2nc(C)cc(C)n2)N(c2cccc(C)c2)C1=O | 0.9 | 2.7 | ? | ? | -68.6* | -2.6%
COc1ccc(-c2noc(N3CCCC(C(=O)Nc4ccc(F)cc4F)C3)n2)cc1 (configuration not stated) | -7.8 | -5.9 | ? | ? | -12.5 | .
Cc1c(Cl)cccc1NC(=O)c1ccc2snnc2c1 | . | . | -28.4% | -1.0% | . | 2.5%
CCOc1ccc(/C=C2\SC(=S)N(CC(=O)N(CCO)C(C)(C)C)C2=O)cc1 | -10.6 | -4.1 | ? | ? | -123.3* | 5.1%
O=C(Nc1ccc(F)cc1F)N1CCCC(c2nc(-c3ccc(F)cc3)no2)C1 (configuration not stated) | 6.6 | -4.6 | ? | 18.4µM* | -14.8 | 0.0%
CCCOc1cccc(-c2nn(-c3ccccc3)cc2/C=C(\C#N)C(=O)NCCCn2ccnc2)c1 | -17.7 | -14.1 | ? | ? | -58.2* | 8.3%
Cc1ccc(S(=O)(=O)N[C@@H](Cc2ccccc2)C(=O)N2CCC(C(=O)N[C@@H](CCC(N)=O)C(=O)O)CC2)cc1 | 3.3 | 0.0 | -7.5% | 22.4% | 13.4 | .
CC1CCN(CC(O)COc2ccc(OCC(O)CN3CCC(C)CC3)cc2)CC1 (configuration not stated) | -0.2 | . | ? | ? | 1.4 | .
CN(C)c1oc(/C=C/c2ccccc2)nc1C#N | 17.5 | 8.1 | -24.3% | -21.2% | 2.0 | 2.7%
CC(O)(c1ccc(F)c(F)c1)c1nc(-c2cc(F)cc(F)c2)cs1 (configuration not stated) | 8.9 | 9.1 | 16.4µM* | ? | 19.4 | .
C=CC[C@@H](CC(=O)NCCO)C(=O)N[C@H](C)COC(=O)[C@@H](CC=C)Cc1ccc(F)cc1 | 20.2 | 26.0 | 6.1% | -15.3% | -10.5 | 1.5%
CC(C)c1nnc(NC(=O)CCC(=O)NC2CCCc3ccccc32)s1 (configuration not stated) | 2.1 | 1.6 | 14.6µM* | ? | 43.8 | 2.7%
